Vaccinia mCherry – inhibitors of vaccinia virus infection (mCherry reporter signal). Vaccinia virus mCherry reporter infection, fluorescence. Potency, µM (top dose mostly 36.5 µM), inactives show at the highest dose activity change, negative = inhibition, hits mostly inhibitors. 310,000 compounds, 0.63% hits; calls by dose curve; tested in A549 cells; also: nearly all actives have a fitted effect of over 35% in size
AMA1 RON2 block – AMA1-RON2 (P. falciparum) interaction inhibition; AlphaScreen AMA1-biotinylated RON2 peptide binding; Potency, µM (series often up to 58.2 µM), inactives show at the highest dose activity change, negative = inhibition, most hits filed as inhibitors; 360,000 compounds, 0.2% hits;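 also: 0% = vehicle wells and -100% = peptide control; nearly all actives have a fitted effect of over 45% in size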
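AMA1 (3D7) with his tag at 25 nM final met compounds first, then biotinylated RON2 peptide at 25 nM; detection used donor plus acceptor beads, 10 µg/mL apiece, read by AlphaScreen after 30 min at room temperature.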
VACV Venus inh – inhibitors of vaccinia virus (Venus reporter) | 330,000 compounds, 0.46% hits | Potency, µM (top dose mostly 36.5 µM), for inactives: at the highest dose activity change, negative = inhibition, usual class: inhibitors | Vaccinia virus Venus reporter expression, fluorescence; calls by dose curve; tested in A549 cells; also: nearly all actives have a fitted effect of over 30% in size
Pf growth 96h – P. falciparum growth inhibition at 96 hours. AID 504834. 320,000 compounds, 6.9% hits. P. falciparum luciferase reporter growth, 96 h. Potency, µM (doses to about 28.7 µM), for inactives: at the highest dose activity change, negative = inhibition, most hits filed as inhibitors
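P. falciparum expressing integrated firefly luciferase, in erythrocytes at 2% hematocrit, 0.05% parasitemia, incubated with compounds 96 h at 37 C, 5% CO2. Growth inhibition read as loss of luminescence; two-generation exposure targets delayed-death apicoplast inhibitors.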
Pf growth 48h – P. falciparum growth inhibition at 48 hours (one generation) | P. falciparum luciferase growth in erythrocytes, 48 h | Potency, µM (series often up to 28.7 µM), inactives show top-dose activity change, negative = inhibition, most hits filed as inhibitors | 310,000 compounds, 5.9% hits | AID 504832
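Parasite viability was followed by luminescence of a genomically integrated firefly luciferase. Cultures held 0.1% parasitemia at 2% hematocrit (final), incubated under 5% CO2 at 37 C.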
* hit, by the source's call; [ ] = dose if it differs, or a comment. Rows were chosen to be rich in hits. Some 8.7% of all compounds tested hit in one or more screens of this group. Unless noted, calls follow the shape of the dose curve; as a rule, active = well fitted curve in the direction sought with a large enough effect; inconclusive = small, poorly fitted or top-dose-only effect, or another doubt; inactive = no such curve, though single readings can be large; an effect the other way counts as inactive or inconclusive. Unless noted, % is scaled to controls: 0 for no effect and ±100 for the full control effect; potency is read from the fitted curve at half-maximal effect.

How did Cc1ccc(S(=O)(=O)N2[C@@H](c3ccccc3F)C(C(=O)O)=CC[C@H]2c2ccc(Cl)c(Cl)c2)cc1 do in these assays?
Vaccinia mCherry: -1.3%; AMA1 RON2 block: 13.8%; VACV Venus inh: -13.8%; Pf growth 96h: 11.7µM*; Pf growth 48h: inconclusive

What do the screens show for `C/C(=N\NC(=O)c1nnn(-c2nonc2N)c1-c1ccc2c(c1)OCO2)c1ccc(C)cc1`?
Vaccinia mCherry: -2.6%; AMA1 RON2 block: -10.7%; VACV Venus inh: 20.4%; Pf growth 96h: 13.1µM*; Pf growth 48h: inconclusive

How did CCc1ccc(NC(=O)CC2C(=O)N(c3ccc(Cl)cc3)C(=O)N2Cc2cccs2)cc1 (stereo unspecified) do in these assays?
Vaccinia mCherry: -14.1%; VACV Venus inh: -19.2%

Results for O=C(Nc1cccc([N+](=O)[O-])c1)c1ccccc1 ?
AMA1 RON2 block: -5.2%; Pf growth 96h: 128.3%; Pf growth 48h: 95.0%

What do the screens show for `O=C(COc1ccccc1)Nc1cccc(-c2nc3ccccc3[nH]2)c1`?
Vaccinia mCherry: 4.4%; AMA1 RON2 block: -6.8%; VACV Venus inh: inconclusive; Pf growth 96h: -0.4%; Pf growth 48h: 4.2%

What do the screens show for `O=C(Cn1c(=O)n(-c2ccccc2)c(=O)c2sc3ccccc3c21)NC1CCCC1`?
Vaccinia mCherry: -8.6%; VACV Venus inh: -9.9%

How did COc1ccccc1-c1c(C#N)c(N)nc2c1CCc1ccccc1-2 do in these assays?
Vaccinia mCherry: inconclusive; AMA1 RON2 block: 51.9%; VACV Venus inh: inconclusive; Pf growth 96h: 23.5%; Pf growth 48h: 11.7µM*

What do the screens show for `COc1ccc(NC(C)=O)cc1S(=O)(=O)N1CCN(C(=O)c2ccccc2F)CC1`?
AMA1 RON2 block: -5.7%; Pf growth 96h: inconclusive; Pf growth 48h: 2.08µM*

Results for COc1cc(OC)c(Nc2nc3ccc(C)cc3n3nnnc23)cc1Cl ?
Vaccinia mCherry: -12.6%; VACV Venus inh: -5.4%

Results for O=C(Nc1ccc(F)c(F)c1)c1cccnc1 ?
AMA1 RON2 block: -6.6%; VACV Venus inh: -18.7%; Pf growth 96h: 10.4µM*

How did O=C(NCc1ccco1)c1ccc2nc3sc4c(c3c(=O)n2c1)CCCC4 do in these assays?
Pf growth 96h: 1.85µM*; Pf growth 48h: -71.8%

Results for CC(=O)Nc1ccc(NC(=O)Cc2ccc(-c3ccccc3)cc2)cc1 ?
AMA1 RON2 block: -3.3%; Pf growth 96h: -17.8%; Pf growth 48h: 6.0%

How did Cc1ccc2c(c1)N(C)/C(=C/c1cccc[n+]1CCO)S2 do in these assays?
AMA1 RON2 block: 8.9%; Pf growth 96h: 15.8%; Pf growth 48h: 1.85µM*

What do the screens show for `COc1ccc(N2CC(C(=O)Nc3nnc(SCC(=O)N4CCOCC4)s3)CC2=O)cc1` (stereo unspecified)?
AMA1 RON2 block: -4.2%; Pf growth 96h: 6.57µM*; Pf growth 48h: -19.7%

Results for Cc1cc(O)c(C(c2cccc(Cl)c2)N2CCN(c3ccccc3)CC2)c(=O)n1Cc1ccco1 (stereo unspecified) ?
Vaccinia mCherry: -9.7%; VACV Venus inh: -10.3%

How did Cc1cc(C)nc(NC(=NCCc2c[nH]c3ccccc23)NC(=O)C(C)(C)C)n1 do in these assays?
Vaccinia mCherry: -13.5%[7.34 µM]; AMA1 RON2 block: 5.3%; VACV Venus inh: -19.0%[7.34 µM]; Pf growth 96h: 4.65µM*; Pf growth 48h: 10.4µM*

Results for C/C(=N/NC(=O)c1ccncc1)c1ccc(NC(=O)c2ccc(Cl)cc2Cl)cc1 ?
Vaccinia mCherry: -13.6%; AMA1 RON2 block: 19.8%; VACV Venus inh: -5.2%; Pf growth 96h: -1.0%; Pf growth 48h: 48.0%

Results for CCOC(=O)C1CCN(Cc2ccc(OC)c(C)c2OC)CC1 ?
AMA1 RON2 block: -8.5%; Pf growth 96h: inconclusive; Pf growth 48h: 23.3%

Results for O=C(Cc1ccc(Cl)cc1)Nc1ccccc1Sc1ccccc1 ?
Vaccinia mCherry: inactive; AMA1 RON2 block: 25.3%; VACV Venus inh: -9.9%; Pf growth 96h: inconclusive; Pf growth 48h: -18.4%

What do the screens show for `Cc1ccc(S(=O)(=O)CCC(=O)Nc2nc(-c3ccccn3)cs2)cc1`?
AMA1 RON2 block: 97.1%; Pf growth 96h: 10.4µM*; Pf growth 48h: 13.1µM*

Results for CCCCn1c(/C=N/Nc2nc3ccccc3[nH]2)nc2ccccc21 ?
Vaccinia mCherry: inconclusive; AMA1 RON2 block: 3.5%; VACV Venus inh: 11.2µM*; Pf growth 96h: inconclusive; Pf growth 48h: 1.85µM*

Results for Cc1ccc(NC(=O)c2ccc3[nH]c(=O)c(=O)[nH]c3c2)nc1 ?
AMA1 RON2 block: -7.9%; Pf growth 96h: 20.6%; Pf growth 48h: 26.1%

How did COC(=O)C/C=C/[C@@H](C)[C@@H](/C=N/OC[C@@H](C)[C@H](OCc1ccccc1)C(C)C)NS(=O)(=O)c1ccc(C)cc1 do in these assays?
Pf growth 96h: 9.28µM*; Pf growth 48h: 13.1µM*

What do the screens show for `Cc1nn(-c2ccc(N3CCCCC3)nn2)c(C)c1CCC(=O)NCc1ccccc1`?
Vaccinia mCherry: 3.8%; VACV Venus inh: -3.6%

What do the screens show for `COc1ccc(CCNC(=O)C2c3ccccc3C(=O)N2CCC(C)C)cc1OC` (stereo unspecified)?
AMA1 RON2 block: 7.1%; Pf growth 96h: 8.28µM*; Pf growth 48h: -11.7%

How did CCN(CC)CCNC(=O)c1ccc(NC(=O)COc2ccc3c(c2)CCC3)cc1 do in these assays?
AMA1 RON2 block: 35.6%; Pf growth 96h: 14.7µM*; Pf growth 48h: inconclusive

How did O=C(CNC(=O)c1ccc(Br)cc1)NCCc1nc2ccccc2[nH]1 do in these assays?
AMA1 RON2 block: 0.5%; Pf growth 96h: -21.3%

Results for Cc1ccc(OCC(=O)N2N=C(c3cccnc3)CC2(O)C(F)(F)F)cc1C (stereo unspecified) ?
Vaccinia mCherry: -12.2%; AMA1 RON2 block: 22.3%; VACV Venus inh: -27.6%; Pf growth 96h: 9.28µM*; Pf growth 48h: inconclusive

How did CC(=O)c1ccc(-c2ccc(C(=O)N3CCN(c4ccc(F)cc4)CC3)o2)cc1 do in these assays?
AMA1 RON2 block: -22.4%; Pf growth 96h: 11.7µM*; Pf growth 48h: -11.2%

Results for Cn1c(=O)c(NCCc2ccccc2)c2c3c(cccc31)C(=O)c1ccccc1-2 ?
Vaccinia mCherry: 26.8%; AMA1 RON2 block: 60.3%; VACV Venus inh: inactive; Pf growth 96h: 9.28µM*

Assay outcomes: PubChem, National Center for Advancing Translational Sciences (NCATS)
